Active and inactive are the calls of the source. Unless noted, no rule for the calls is given here.
Columns and labels:
[1] = test system: XIP peptide (Xip251-270) binding; assay: small-molecule binders of XIP peptide, primary screen, biochemical, small-molecule microarray, fluorescence 635/667 nm, 0.1 µg/mL protein (AID 1182); conditions: fluorescent protein binding, 635 nm, higher = more signal, called active from +8 up or from −8 down
XIP peptide (Xip251-270) = assay: small-molecule binders of XIP peptide, primary screen, biochemical, small-molecule microarray, fluorescence 635/667 nm, 0.5 µg/mL protein (AID 1183); conditions: small-molecule microarray binding, fluorescence 635 nm; higher = more signal
[2] = Plasmodium falciparum growth inhibition, primary screen, strain 3D7, DAPI fluorescence, 100 nL (AID 1184);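 also: parasites grown inside human red blood cells in medium with human serum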; conditions: P. falciparum 3D7 growth, 3 d, higher = more signal
[3] = target: Homeobox protein Hox-A13 (Mus musculus) (UniProt Q62424); assay: inhibitors of HoxA13-DNA binding, primary screen, biochemical, fluorescence polarization, labeled oligonucleotide (AID 1185); conditions: 15 min, higher = more signal, called active from +8 up or from −8 down
Chain of Homeobox protein Hox-A13 (Mus musculus) (Q62424 whole entry, looked up): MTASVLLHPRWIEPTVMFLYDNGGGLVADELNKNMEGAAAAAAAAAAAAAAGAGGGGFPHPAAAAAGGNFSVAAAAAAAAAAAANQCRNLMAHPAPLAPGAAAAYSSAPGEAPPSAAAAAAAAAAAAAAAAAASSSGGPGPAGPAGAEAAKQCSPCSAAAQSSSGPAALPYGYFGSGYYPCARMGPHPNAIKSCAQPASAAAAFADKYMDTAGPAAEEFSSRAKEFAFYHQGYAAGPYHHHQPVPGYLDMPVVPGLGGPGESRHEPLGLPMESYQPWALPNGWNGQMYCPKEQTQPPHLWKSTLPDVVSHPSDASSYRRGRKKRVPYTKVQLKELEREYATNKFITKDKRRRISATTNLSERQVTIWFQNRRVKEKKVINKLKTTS

[4] = inhibitors of hydroxyurea-induced Chk1 phosphorylation, primary screen, imaging, HeLa, phospho-Chk1 antibody, percent positive cells (AID 1186); conditions: hydroxyurea-induced phospho-Chk1 immunofluorescence imaging, higher = more signal
[5] = inhibitors of hydroxyurea-induced Chk1 phosphorylation, primary screen, imaging, HeLa, phospho-Chk1 nuclear intensity (AID 1187); conditions: hydroxyurea-induced phospho-Chk1 immunofluorescence imaging, higher = more signal

SMILES: C=C[C@H](C)[C@@H](OC(=O)Nc1ccc(SC)cc1)c1ccc(OCCO)cc1
- composite z-score [1]: -0.0975 (inactive)
- composite z-score (XIP peptide (Xip251-270)): -0.0208
- z-score [2]: -0.526
- z-score [3]: -4.53 (inactive)
- z-score [4]: -0.328 (inactive)
- z-score [5]: -0.809 (inactive)

SMILES: COC(=O)[C@H](Cc1ccccc1)N1CC(C)(OC)O[C@@H](Cc2ccccc2)[C@H]1/C=C/C1CC1 (stereo partly specified)
- composite z-score [1]: 0.242 (inactive)
- composite z-score (XIP peptide (Xip251-270)): -0.128
- z-score [2]: 0.291
- z-score [3]: -4.77 (inactive)
- z-score [4]: 0.512 (inactive)
- z-score [5]: 1.22 (inactive)

SMILES: COCCOC(=O)N1C(=O)[C@@]2(c3ccccc31)[C@H](C(=O)Nc1nc3ccccc3s1)[C@H]1C(=O)O[C@H](c3ccccc3)[C@H](c3ccccc3)N1[C@@H]2c1ccccc1OCCO
- composite z-score [1]: 0.238 (inactive)
- composite z-score (XIP peptide (Xip251-270)): 0.801
- z-score [2]: -1.68
- z-score [3]: -0.587 (inactive)
- z-score [4]: 0.152 (inactive)
- z-score [5]: 0.367 (inactive)

SMILES: COc1ccc([Si](C)(C)[C@H]2[C@H](CC(=O)N3CCC[C@H]3CO)O[C@@]3(C(=O)N(C)c4ccccc43)[C@@H]2C)cc1
- composite z-score [1]: -0.216 (inactive)
- composite z-score (XIP peptide (Xip251-270)): 0.924
- z-score [2]: 1.07
- z-score [3]: -3.41 (inactive)
- z-score [4]: -0.529 (inactive)
- z-score [5]: -0.766 (inactive)

SMILES: COC(=O)C(CC#Cc1ccc2c(c1)[C@]1(C(=O)N2)[C@H](C(=O)N2CCN(c3ncccn3)CC2)[C@H]2C(=O)O[C@H](c3ccccc3)[C@H](c3ccccc3)N2[C@@H]1c1ccc(O)cc1)C(=O)OC
- composite z-score [1]: 0.959 (inactive)
- composite z-score (XIP peptide (Xip251-270)): 0.782
- z-score [2]: -2.28
- z-score [3]: -2.37 (inactive)
- z-score [4]: -0.413 (inactive)
- z-score [5]: -1.02 (inactive)

SMILES: COC(=O)c1c2oc(c1C(=O)OC)C(=O)N[C@H](Cc1ccccc1)Cn1cc(nn1)C1(CCCCC1)NC(=O)N[C@H](CO)CC2
- composite z-score [1]: 0.772 (inactive)
- composite z-score (XIP peptide (Xip251-270)): -0.652
- z-score [2]: 0.764
- z-score [3]: -3.34 (inactive)
- z-score [4]: -0.0529 (inactive)
- z-score [5]: -0.669 (inactive)

SMILES: Cc1ccc(S[C@]2(C(=O)NC(C)C)CC(=O)N(Cc3ccccc3)[C@@H]2c2ccc(CO)cc2)cc1
- composite z-score [1]: 1.13 (inactive)
- composite z-score (XIP peptide (Xip251-270)): 0.123
- z-score [2]: 0.14
- z-score [3]: -1.54 (inactive)
- z-score [4]: -0.412 (inactive)
- z-score [5]: -0.32 (inactive)

SMILES: CC(C)[Si]1(C(C)C)OCc2cc(-c3ccc(-c4ccc(Cl)c(Cl)c4)o3)nc(-c3ccc(Oc4ccccc4)cc3)c21
- composite z-score [1]: 0.146 (inactive)
- composite z-score (XIP peptide (Xip251-270)): 0.548
- z-score [2]: -0.497
- z-score [3]: -1.74 (inactive)
- z-score [4]: 0.0415 (inactive)
- z-score [5]: -0.0792 (inactive)

SMILES: COCCCNC(=O)[C@@]1(Cc2ccccc2I)c2ccccc2C(=O)N(Cc2ccccc2OC)[C@H]1c1ccc(CO)cc1
- composite z-score [1]: 1.02 (inactive)
- composite z-score (XIP peptide (Xip251-270)): 0.0714
- z-score [2]: -1.07
- z-score [3]: -4.88 (inactive)
- z-score [4]: -0.14 (inactive)
- z-score [5]: 0.04 (inactive)

SMILES: COC(=O)[C@@]1(Cc2ccc(F)cc2)[C@H]2c3cc(C(=O)N(C)C)n(Cc4cccc5ccccc45)c3C[C@H]2CN1C(=O)c1ccccc1
- composite z-score [1]: 0.0361 (inactive)
- composite z-score (XIP peptide (Xip251-270)): 0.891
- z-score [2]: -1.51
- z-score [3]: -4.81 (inactive)
- z-score [4]: 0.406 (inactive)
- z-score [5]: 0.252 (inactive)

SMILES: Cc1ccc(S[C@]2(C(=O)NCc3ccccc3)CC(=O)N(Cc3ccccc3C(F)(F)F)[C@@H]2c2ccc(CO)cc2I)cc1
- composite z-score [1]: 0.404 (inactive)
- composite z-score (XIP peptide (Xip251-270)): 0.623
- z-score [2]: 0.0951
- z-score [3]: -2.23 (inactive)
- z-score [4]: 0.225 (inactive)
- z-score [5]: 0.923 (inactive)

SMILES: CO[C@H]1O[C@H](CO)[C@@H](OC(=O)Nc2cccc(F)c2)[C@H](OC(=O)c2cc3ccccc3[nH]2)[C@H]1OC(=O)c1cc2ccccc2[nH]1
- composite z-score [1]: -0.194 (inactive)
- composite z-score (XIP peptide (Xip251-270)): -0.141
- z-score [2]: -0.194
- z-score [3]: -0.266 (inactive)
- z-score [4]: -0.313 (inactive)
- z-score [5]: -0.455 (inactive)

SMILES: C=C(COC)/C(=C/C[C@@H](OC(C)=O)c1cccc(OCCO)c1)c1cnc2ccccc2c1
- composite z-score [1]: 0.281 (inactive)
- composite z-score (XIP peptide (Xip251-270)): 0.21
- z-score [2]: -3.1
- z-score [3]: -5.52 (inactive)
- z-score [4]: 0.271 (inactive)
- z-score [5]: -0.181 (inactive)

SMILES: COCCCNC(=O)[C@@]1(Cc2ccccc2I)c2ccccc2C(=O)N(C2CCCCC2)[C@H]1c1ccc(CO)cc1
- composite z-score [1]: 0.26 (inactive)
- composite z-score (XIP peptide (Xip251-270)): 0.744
- z-score [2]: -1.99
- z-score [3]: -5.35 (inactive)
- z-score [4]: -0.0463 (inactive)
- z-score [5]: 0.155 (inactive)

SMILES: CN1C(=O)C2C=CC(C(O)COCc3ccccc3)N(Nc3ccc([N+](=O)[O-])cc3[N+](=O)[O-])C2C1=O (stereo unspecified)
- composite z-score [1]: 0.649 (inactive)
- composite z-score (XIP peptide (Xip251-270)): 0.544
- z-score [2]: 0.391
- z-score [3]: -4.41 (inactive)
- z-score [4]: -0.589 (inactive)
- z-score [5]: -0.803 (inactive)

SMILES: COc1ccc([Si](C)(C)[C@H]2[C@H](CC(=O)N(CCO)Cc3ccccc3)O[C@@]3(C(=O)N(Cc4cccc(N5CCCCC5=O)c4)c4ccccc43)[C@@H]2C)cc1
- composite z-score [1]: 2.13 (inactive)
- composite z-score (XIP peptide (Xip251-270)): 0.587
- z-score [2]: -2.59
- z-score [3]: -0.38 (inactive)
- z-score [4]: -0.929 (inactive)
- z-score [5]: -0.607 (inactive)

SMILES: CCN1C(=O)C2CC(=O)C3C(CN(S(=O)(=O)c4ccc(C)cc4)C3c3ccc(C)cc3)C2C1=O (stereo unspecified)
- composite z-score [1]: 0.761 (inactive)
- composite z-score (XIP peptide (Xip251-270)): -0.248
- z-score [2]: 0.38
- z-score [3]: -4.69 (inactive)
- z-score [4]: 0.137 (inactive)
- z-score [5]: -0.0394 (inactive)

SMILES: Cc1cccc([C@H]2C[C@H]3C(Br)=C[C@@]2(CO)C(=O)[C@]32CO2)c1
- composite z-score [1]: 1.48 (inactive)
- composite z-score (XIP peptide (Xip251-270)): 0.137
- z-score [2]: 1.54
- z-score [3]: -1.41 (inactive)
- z-score [4]: -0.272 (inactive)
- z-score [5]: -0.557 (inactive)

SMILES: COc1ccc(C(=O)Nc2ccc(CN3C(=O)[C@]4(O[C@H](CC(=O)N(CCO)Cc5ccccc5)[C@@H]([Si](C)(C)c5ccc(OC)cc5)[C@@H]4C)c4ccccc43)cc2)cc1
- composite z-score [1]: 0.321 (inactive)
- composite z-score (XIP peptide (Xip251-270)): 0.703
- z-score [2]: -2
- z-score [3]: -1.96 (inactive)
- z-score [4]: 0.274 (inactive)
- z-score [5]: 0.337 (inactive)

SMILES: O=C1OCCC/C=C\[C@H]2OC34C=CCN(Cc5ccccc5)C(=O)[C@H]3N(CCO)C(=O)[C@@H]4C12 (stereo partly specified)
- composite z-score [1]: 1.68 (inactive)
- composite z-score (XIP peptide (Xip251-270)): -0.0058
- z-score [2]: 0.499
- z-score [3]: -5.69 (inactive)
- z-score [4]: -0.909 (inactive)
- z-score [5]: -0.375 (inactive)

SMILES: C[C@@]1([C@@H](NS(=O)(=O)c2cccc3cccnc23)c2ccc(-c3ccccc3)cc2)C[C@H]1C1CCCCC1
- composite z-score [1]: 0.648 (inactive)
- composite z-score (XIP peptide (Xip251-270)): -0.209
- z-score [2]: -0.748
- z-score [3]: 2.32 (inactive)
- z-score [4]: 1.42 (inactive)
- z-score [5]: 0.534 (inactive)

SMILES: O=C1O[C@H](c2ccccc2)[C@H](c2ccccc2)N2[C@H]1[C@@H](C(=O)Nc1nc3ccccc3s1)[C@]1(C(=O)Nc3ccccc31)[C@H]2c1ccccc1OCCO
- composite z-score [1]: 1.18 (inactive)
- composite z-score (XIP peptide (Xip251-270)): 0.758
- z-score [2]: -1.08
- z-score [3]: 2 (inactive)
- z-score [4]: 0.153 (inactive)
- z-score [5]: 0.65 (inactive)

SMILES: CC(C)C[C@@H]1NC(=O)[C@@H]2C[C@H](C(=O)NCCCCCCNC(=O)CS)[C@H](c3ccc(O)cc3)N2C1=O
- composite z-score [1]: 3.03 (inactive)
- composite z-score (XIP peptide (Xip251-270)): 0.843
- z-score [2]: -1.19
- z-score [3]: -2.01 (inactive)
- z-score [4]: -0.265 (inactive)
- z-score [5]: -0.1 (inactive)

SMILES: COc1cc2c(cc1OC)CN(C(=O)[C@@H]1[C@H]3C(=O)O[C@H](c4ccccc4)[C@H](c4ccccc4)N3[C@H](c3ccc(O)cc3)[C@@]13C(=O)Nc1ccc(C#CC4=CCCCC4)cc13)CC2
- composite z-score [1]: 0.715 (inactive)
- composite z-score (XIP peptide (Xip251-270)): 0.535
- z-score [2]: -0.75
- z-score [3]: 2.74 (inactive)
- z-score [4]: 0.0655 (inactive)
- z-score [5]: 0.407 (inactive)

SMILES: CC(CO)N1C(=O)[C@@H]2[C@H]3C(=O)OCC=C[C@H]3OC23C=CCN(c2ccc4ccccc4c2)C(=O)[C@@H]13 (stereo partly specified)
- composite z-score [1]: -0.0975 (inactive)
- composite z-score (XIP peptide (Xip251-270)): 0.547
- z-score [2]: 0.48
- z-score [3]: -4.49 (inactive)
- z-score [4]: -0.233 (inactive)
- z-score [5]: 0.0823 (inactive)

SMILES: CCOC(=O)C[C@H]1[C@H](OC(=O)c2ccc(-c3ccccc3)cc2)[C@@H](NC(=O)c2ccc(-c3ccccc3)cc2)c2cc(OCCCO)ccc2N1C(=O)c1ccccc1
- composite z-score [1]: 1.11 (inactive)
- composite z-score (XIP peptide (Xip251-270)): 0.426
- z-score [2]: -0.482
- z-score [3]: -1.22 (inactive)
- z-score [4]: -0.166 (inactive)
- z-score [5]: 0.205 (inactive)

Source: PubChem BioAssay
